From PubChem BioAssay (NCATS)
Inconclusive results are not listed. Activity calls are given as the source filed them. Calls follow the shape of the dose curve; as a rule, active = well fitted inhibition curve with a large enough effect; inconclusive = small, poorly fitted or top-dose-only effect; inactive = flat fitted curve, though single readings scatter.

Legend:
CRL-7250 = normal cell line; experiment: Cytotoxic Profiling of Annotated Libraries Using Quantitative High-Throughput Screening (AID 1296008); conditions: Five cell lines viability, CellTiter-Glo ATP luminescence, 48-72 h; max response: hits give low values; also: potency is read from the fitted curve at half-maximal effect; as to max response: % is scaled to controls: 0 for no effect and ±100 for the full control effect
Summary of the method: (§1)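 Cells exposed to compounds for 48 or 72 hr at 37 degrees Celsius. Viability read as ATP-coupled luminescence with CellTiter-Glo after 10 min at room temperature.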

HEK293 = experiment: as above; conditions: Five cell lines viability, CellTiter-Glo ATP luminescence, 48-72 h; max response: hits give low values
Summary of the method: as §1

HaCat [1] = experiment: as above; conditions: Five cell lines viability, CellTiter-Glo ATP luminescence, 48-72 h; max response: hits give low values
Summary of the method: as §1

KB-3-1 = experiment: as above; conditions: Five cell lines viability, CellTiter-Glo ATP luminescence, 48-72 h; max response: hits give low values
Summary of the method: as §1

NIH3T3 = experiment: as above; conditions: Five cell lines viability, CellTiter-Glo ATP luminescence, 48-72 h; max response: hits give low values
Summary of the method: as §1

HACAT [2] = experiment: qHTS assay to identify novel small-molecules to repurpose for Merkel cell carcinoma treatment (AID 1296009); conditions: MCC and control cell lines, CellTiter-Glo viability, 72 h; at 44.8 µM (top of the series) unless noted
Summary of the method: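 CellTiter-Glo luminescence after 72 hr compound exposure at 37 degree celsius gave cell viability. Libraries NPC and MIPE were run as 8- and 11-point dose responses; RLUs normalized to DMSO (negative) and no-cell (cytotoxicity) controls.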
Also: nearly all actives have a fitted effect of over 60% in size.

C=C1Cc2c(Cl)cc3[nH]c4c5c3c2[C@@]2(O)[C@@H]1C[C@@H]2C(C)(C)O[C@H]5C1CC[C@@]2(O)[C@@]35O[C@@H]3[C@H]3OC(C)(C)[C@H]3O[C@H]5CC[C@]2(C)[C@@]41C (stereo not given in full)
inactive: max response (CRL-7250) -4.78% | max response (HEK293) 0.456% | outcome (HaCat [1]) | max response (KB-3-1) 6.12% | outcome (NIH3T3) | outcome (HACAT [2]) inactive [at 17.4 µM]

O=C(O)c1ccnc(-c2cc(C(=O)NCCc3ccccc3)ccn2)c1
inactive: max response (CRL-7250) 0.77% | max response (HEK293) -13.9% | outcome (HaCat [1]) | max response (KB-3-1) 6.53% | max response (NIH3T3) -2.98% | outcome (HACAT [2])

COc1c(O[C@@H]2O[C@H](CO)[C@@H](O)[C@H](O)[C@H]2O)c(CCC(=O)O)cc2ccoc12
inactive: max response (CRL-7250) -9.14% | max response (HEK293) -0.3% | outcome (HaCat [1]) | max response (KB-3-1) 2.96% | max response (NIH3T3) 0.4% | outcome (HACAT [2])

O=C(O[C@H]1[C@H](Oc2ccc(O)cc2CO)O[C@H](CO)[C@@H](O)[C@@H]1O)c1ccccc1
inactive: max response (CRL-7250) -4.77% | max response (HEK293) -1.69% | outcome (HaCat [1]) | outcome (KB-3-1) | max response (NIH3T3) 2.07% | outcome (HACAT [2]) inactive [at 17.4 µM]

COc1cc(-c2ccc(O)cc2)c(OC)c(O)c1C1=CC(=O)OC1CC(=O)O (stereo not given)
inactive: max response (CRL-7250) 2.67% | max response (HEK293) 1.87% | outcome (HaCat [1]) | max response (KB-3-1) -5.37% | outcome (NIH3T3) | outcome (HACAT [2])

OC[C@H]1O[C@@H](Oc2cc(O)cc(-c3cc4ccc(O[C@@H]5O[C@H](CO)[C@@H](O)[C@H](O)[C@H]5O)cc4o3)c2)[C@H](O)[C@@H](O)[C@@H]1O
inactive: max response (CRL-7250) -9.86% | max response (HEK293) -2.42% | outcome (HaCat [1]) | max response (KB-3-1) 0.0792% | max response (NIH3T3) -3.34% | outcome (HACAT [2]) inactive [at 17.4 µM]

C[C@@H]1O[C@@H](O[C@H]2[C@@H]3C=CO[C@@H](O[C@@H]4O[C@H](CO)[C@@H](O)[C@H](O)[C@H]4O)[C@@H]3[C@@]3(CO)O[C@@H]23)[C@H](O)[C@H](OC(=O)/C=C/c2ccc(O)c(O)c2)[C@H]1O
inactive: max response (CRL-7250) 2.8% | max response (HEK293) 1.13% | outcome (HaCat [1]) | max response (KB-3-1) -0.915% | outcome (NIH3T3) | outcome (HACAT [2]) inactive [at 17.4 µM]

O=C(OC(C(F)(F)F)C(F)(F)F)N1CCN(Cc2cccc(Oc3ccccc3)c2)CC1
inactive: outcome (CRL-7250) | max response (HEK293) -26.5% | outcome (HaCat [1]) | max response (KB-3-1) -5.42% | max response (NIH3T3) 4.82% | outcome (HACAT [2])

COc1ccc(/C=C/C(=O)N2CCCC2)cc1
inactive: max response (CRL-7250) 1.09% | max response (HEK293) 2.31% | outcome (HaCat [1]) | max response (KB-3-1) 2.27% | max response (NIH3T3) -2.69% | outcome (HACAT [2])

O=[N+]([O-])c1cc(Cl)ccc1S(=O)(=O)N1CCN(Cc2ccccc2)CC1
inactive: max response (CRL-7250) -3.5% | max response (HEK293) -21.3% | outcome (HaCat [1]) | max response (KB-3-1) -13.2% | outcome (NIH3T3) | outcome (HACAT [2])

COc1cc([C@H]2OC[C@](O)(Cc3ccc(O[C@@H]4O[C@H](CO)[C@@H](O)[C@H](O)[C@H]4O)c(OC)c3)[C@@H]2CO)ccc1O
inactive: max response (CRL-7250) -8.35% | max response (HEK293) 1.25% | outcome (HaCat [1]) | max response (KB-3-1) 0.848% | outcome (NIH3T3) | outcome (HACAT [2]) inactive [at 17.4 µM]

COC(=O)C1=CO[C@@H](O[C@@H]2O[C@H](CO)[C@@H](O)[C@H](O)[C@H]2O)[C@@H]2C(C)CC(=O)[C@]12O (stereo not given in full)
inactive: max response (CRL-7250) 4.9% | max response (HEK293) -0.581% | outcome (HaCat [1]) | max response (KB-3-1) 1.82% | outcome (NIH3T3) | outcome (HACAT [2]) inactive [at 17.4 µM]

O=C(NC/C=C/CN1CCN(c2cccc(Cl)c2Cl)CC1)c1ccc(-c2ccccn2)cc1
active: Potency (HEK293) 13 µM
inactive: max response (CRL-7250) -4.15% | outcome (HaCat [1]) | max response (KB-3-1) -2.38% | max response (NIH3T3) 2.53% | outcome (HACAT [2])

Cc1c(Cc2ccc3ccccc3n2)c2cc(F)ccc2n1CC(=O)O
inactive: max response (CRL-7250) -9.45% | max response (HEK293) 0.378% | outcome (HaCat [1]) | max response (KB-3-1) 7.66% | outcome (NIH3T3) | outcome (HACAT [2])

CC1C2=CC(=O)OC2(O)CC2C1C(O)CC1C(C)(CO)CCCC21C (stereo not given)
inactive: outcome (CRL-7250) | max response (HEK293) 2.57% | outcome (HaCat [1]) | max response (KB-3-1) 0.829% | outcome (NIH3T3) | outcome (HACAT [2])

COC(=O)C1=COC(OC2OC(CO)C(O)C(O)C2O)C2C(COC(=O)/C=C/c3ccc(O)cc3)C(O)C(O)C12 (stereo not given)
inactive: outcome (CRL-7250) | max response (HEK293) 0.595% | outcome (HaCat [1]) | outcome (KB-3-1) | max response (NIH3T3) -5.08% | outcome (HACAT [2]) inactive [at 17.4 µM]

CC12CC(c3ccoc3)OC(=O)C1CCC1(C)C2CCC(O)C1(C)O (stereo not given)
inactive: outcome (CRL-7250) | max response (HEK293) 0.137% | outcome (HaCat [1]) | max response (KB-3-1) 6.59% | outcome (NIH3T3) | outcome (HACAT [2])

COc1ccc(NC(=O)c2ccc(-c3ccc(C(N)=O)cc3C)cc2)cc1N1CCN(C)CC1
inactive: max response (CRL-7250) -5.67% | max response (HEK293) -78.4% | outcome (HaCat [1]) | max response (KB-3-1) 1.64% | max response (NIH3T3) 4.28% | outcome (HACAT [2])

Oc1ccccc1-c1cc(-c2ccccc2F)[nH]n1
inactive: max response (CRL-7250) 3.55% | max response (HEK293) 4.01% | outcome (HaCat [1]) | max response (KB-3-1) -0.368% | max response (NIH3T3) 3.17% | outcome (HACAT [2])

C=C(C(=O)O)[C@@H]1CC[C@@]2(C)CCC[C@@](C)(O)[C@@H]2C1
inactive: max response (CRL-7250) -2.07% | max response (HEK293) -3.93% | outcome (HaCat [1]) | max response (KB-3-1) 5.56% | max response (NIH3T3) 1.2% | outcome (HACAT [2])

C=C(C(=O)O)C1CC(OC(=O)CC(C)CC)C2(C)CCCC(=C)C2C1 (stereo not given)
inactive: max response (CRL-7250) 4.7% | max response (HEK293) 4.07% | outcome (HaCat [1]) | max response (KB-3-1) 2.84% | outcome (NIH3T3) | outcome (HACAT [2])

C=C1C2(C)CC3C4(C)C=CC(=O)OC(C)(C)C4CCC3(C)C1(C(=O)OC)C(=O)C(C)(O)C2=O (stereo not given)
inactive: max response (CRL-7250) -7.15% | max response (HEK293) -101% | outcome (HaCat [1]) | outcome (KB-3-1) | outcome (NIH3T3) | outcome (HACAT [2]) inactive [at 17.4 µM]

CC(=O)NC(C(=O)OC1CCC(C)(C)C2CC=C3C(=O)OCC3C12C)C(C)C (stereo not given)
inactive: outcome (CRL-7250) | max response (HEK293) -2.64% | outcome (HaCat [1]) | outcome (KB-3-1) | max response (NIH3T3) 4.96% | outcome (HACAT [2])

CC1OC(O[C@H]2CC[C@@]3(C)C(CC[C@]4(C)C3CC=C3C5CC(C)(C)CC[C@]5(C(=O)OC5OC(CO)C(OC6OCC(OC7OCC(O)C(O)C7O)C(O)C6O)C(O)C5O)CC[C@]34C)C2(C)C)C(O)C(O)C1OC1OC(CO)C(O)C(OC2OC(CO)C(O)C(O)C2O)C1O (stereo not given in full)
inactive: max response (CRL-7250) -2.46% | max response (HEK293) -5.73% | outcome (HaCat [1]) | max response (KB-3-1) 2.43% | max response (NIH3T3) -1.17% | outcome (HACAT [2]) inactive [at 9.27 µM]

CC(CNS(=O)(=O)C(C)C)c1ccc(-c2ccc(C#N)cc2)cc1 (stereo not given)
active: Potency (CRL-7250) 5.8 µM | Potency (HEK293) 7.31 µM
inactive: outcome (HaCat [1]) | max response (KB-3-1) -27.5% | max response (NIH3T3) -14.2% | outcome (HACAT [2])
